# Source: PubChem (National Center for Advancing Translational Sciences (NCATS))
# TDP1 cell CPT = DT40-hTDP1 cell growth loss with CPT; 420,000 compounds, 12% hits; chicken DT40 Tdp1-/-;hTDP1 cells + 20 nM CPT, ATP luminescence, 48 h; Potency, µM (top dose mostly 46.2 µM), without a hit: top-dose activity change, negative = growth inhibition, most hits filed as inhibitors; further: potency means the concentration at half of the fitted maximal effect; on the % scale 0 is the no-effect control and ±100 the full control effect; nearly all actives have a fitted effect of over 55% in size
#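 Chicken DT40 Tdp1-/- cells complemented with human TDP1, 400 cells/well, exposed to compounds plus 20 nM camptothecin for at least 48 h at 37 C; viability read as ATP content by CellTiter-Glo luminescence.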
# TGFb inhibitor = blocks TGF-b signaling | HepG2 CAGA-GFP TGF-b/SMAD3 reporter, GFP fluorescence, 18 h; TGF-beta stimulated, 500 pg/mL final | Potency, µM (titrated, usually from 46.1 µM), for the others: at the highest dose activity, negative = inhibition, hits mostly inhibitors | 410,000 compounds, 1.2% hits; further: potency means the concentration at half of the fitted maximal effect; on the % scale 0 is the no-effect control and ±100 the full control effect; nearly all actives have a fitted effect of over 65% in size
#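 Inhibition was scored as loss of TGF-beta-induced (500 pg/mL final, 18 hours, 37 degrees C) GFP in HEPG2 cells carrying a CAGA-GFP reporter, in DMEM with 1% FBS. Well GFP was summed per cell; Activity was normalised to unstimulated and stimulated DMSO wells, then concentration-response fitting.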
# HepG2 viability = kills HepG2 cells in TGF-b inhibitor counter-screen. 410,000 compounds, 0.76% hits. Potency, µM (series often up to 46.1 µM), without a hit: top-dose activity change, negative = cytotoxicity, most hits filed as cytotoxic. HepG2 CAGA-GFP viability, ATP luminescence, 18 h; further: potency means the concentration at half of the fitted maximal effect
#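 HepG2 CAGA-GFP cells (1000/well, DMEM with 1% FBS) received compound, then TGF-beta at 500 pg/mL final, and were incubated 18 hours at 37 degrees C. Viability was read by CellTiter-Glo luminescence. Media-only wells were set as complete cell-killing and DMSO as no toxicity.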
# TDP1 inh = inhibitors of human tyrosyl-DNA phosphodiesterase TDP1; Q9NUW8; recombinant TDP1, AlphaScreen DNA substrate cleavage; Potency, µM (doses to about 130 µM), without a hit: top-dose activity change, negative = inhibition, hits mostly inhibitors; 350,000 compounds, 0.28% hits; further: potency means the concentration at half of the fitted maximal effect; on the % scale 0 is the no-effect control and ±100 the full control effect; nearly all actives have a fitted effect of over 40% in size
# Target sequence (Q9NUW8 whole entry, looked up): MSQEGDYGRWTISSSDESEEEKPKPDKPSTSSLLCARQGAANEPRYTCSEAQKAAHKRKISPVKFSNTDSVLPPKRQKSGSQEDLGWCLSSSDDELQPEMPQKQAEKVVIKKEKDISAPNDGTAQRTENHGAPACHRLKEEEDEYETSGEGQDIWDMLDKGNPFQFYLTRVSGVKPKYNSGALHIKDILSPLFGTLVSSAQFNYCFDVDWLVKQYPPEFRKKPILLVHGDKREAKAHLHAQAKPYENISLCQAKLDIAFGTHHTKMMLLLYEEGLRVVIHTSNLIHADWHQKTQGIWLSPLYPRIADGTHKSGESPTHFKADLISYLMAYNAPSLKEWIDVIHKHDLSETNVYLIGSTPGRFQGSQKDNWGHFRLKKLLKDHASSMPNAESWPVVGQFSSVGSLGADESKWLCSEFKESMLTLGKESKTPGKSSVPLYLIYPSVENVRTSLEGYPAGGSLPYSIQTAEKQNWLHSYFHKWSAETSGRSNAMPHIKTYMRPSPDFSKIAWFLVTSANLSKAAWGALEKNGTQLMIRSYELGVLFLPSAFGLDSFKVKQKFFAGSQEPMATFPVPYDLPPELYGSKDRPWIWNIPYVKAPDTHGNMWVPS
#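 Recombinant E. coli-expressed Tdp1 (1 nM) preincubated with compound 15 min at RT, then 5'-biotin/3'-phosphotyrosine-FITC DNA substrate (15 nM) added for 5 min. AlphaScreen beads (10 ug/ml) added, 10 min RT; tyrosine-FITC cleavage read as signal loss.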
# IL-1B inflam inh = blocks inflammasome-driven IL-1 beta release | THP-1 LPS/ATP IL-1B secretion, AlphaLISA, 16 h; hits give low values | activity change, % at 57.5 µM | 360,000 compounds, 4.7% hits; in the data active means activity change below about -50%; inconclusive means mostly about -30% to -49%; further: on the % scale 0 is the no-effect control and ±100 the full control effect
#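 THP-1 cells pretreated 1 hr with compounds (up to 57.5 uM final), then stimulated with LPS (250 ng/mL final) plus ATP (1.25 mM final); secreted IL-1B measured by AlphaLISA after 16 hr, decreased signal indicating inhibition.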
# DT40 TDP1 no CPT = qHTS for Inhibitors of human tyrosyl-DNA phosphodiesterase 1 (TDP1): qHTS in cells in absence of CPT; DT40 Tdp1-/- hTDP1 cells, no CPT, ATP luminescence, 48 h; 420,000 compounds, 15% hits; Potency, µM (top dose mostly 46.2 µM), for the others: at the highest dose activity change, negative = growth inhibition, actives largely listed as inhibitors; further: potency means the concentration at half of the fitted maximal effect; on the % scale 0 is the no-effect control and ±100 the full control effect; nearly all actives have a fitted effect of over 55% in size
#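 DT40 Tdp1-/-;hTDP1 cells, no CPT (DMSO vehicle only), 400 cells/well; compounds pin-transferred; ≥48 hr, 37 °C; CellTiter-Glo 30 min RT dark, luminescence read.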
# * = called active by the depositor; ? = inconclusive; . = no result shown; ! = a repeat was not active; [ ] = dose if it differs, or a comment. Sampled rows, rich in hits. Any-hit rate of the full collection: about 19%. Unless noted, the call rests on the fitted dose curve; in most records, active means well fitted curve in the direction sought with a large enough effect; inconclusive means small, poorly fitted or top-dose-only effect, or another doubt; inactive means no such curve, though single readings can be large; an effect the other way counts as inactive or inconclusive.
SMILES,TDP1 cell CPT,TGFb inhibitor,HepG2 viability,TDP1 inh,IL-1B inflam inh,DT40 TDP1 no CPT
O=C(COC(=O)CSc1ccc([N+](=O)[O-])cc1)NCCCc1ccccc1,15µM*,-7%,9%,3%,6,?
C=CCn1c(SCc2nc3sc(C(=O)O)c(C)c3c(=O)[nH]2)nnc1-c1ccccc1,6%,-3%,1%,.,30,-1%
CCOC(=O)NC[C@H](Cc1ccc(OCCc2nc(-c3ccccc3)oc2C)cc1)N/C(C)=C\C(=O)c1ccc(C(F)(F)F)cc1,.,.,.,10%,.,.
CCCN(C(=O)COC(=O)CCOc1ccccc1C)c1c(N)n(Cc2ccccc2)c(=O)[nH]c1=O,-11%,3%,3%,0%,25,-10%
NC(=O)C1CCN(C2=C(NS(=O)(=O)c3ccc(Cl)cc3)C(=O)c3ccccc3C2=O)CC1,16µM*,11µM*,-110%,7%,-8,?
Cc1ccc(C(=O)NCC#N)cc1,?,-3%,6%,3%,-15,?
Cc1ccc2c(c1)N(C(=O)N1CCC(C(=O)NCc3ccccc3C)CC1)CC(C)O2 (centres undefined),21µM*,?,-17%,4%,.,16µM*
CCOC(=O)c1scc(-c2ccccc2)c1S(=O)(=O)N1CCN(c2ccccc2OC)CC1,8.2µM*,?,-26%,7%,.,13µM*
CS(=O)(=O)c1ccc(Cl)c(NC(=O)CSc2nnc3n2CCCCC3)c1,-13%,2%,-4%,.,24,10%
CCOC(=O)OCC/C(SC(=O)OCC)=C(\C)N(C=O)Cc1cnc(C)nc1N,3%,.,.,.,.,-1%
COc1ccc(CCN(C)S(=O)(=O)c2ccc(Cl)nc2)cc1OC,-22%,-11%,-15%,5%,5,?
O=C(CCc1ccccc1Cl)Nc1cccc(S(=O)(=O)N2CCCC2)c1,-21%,-22%,-14%,3%,-3,?
Cc1ccc(C)c(N(C(=O)c2snc(C(N)=O)c2N)C(C(=O)NCC2CCCO2)c2cccs2)c1 (centres undefined),7.3µM*,3%,2%,1%,28,8.2µM*
CCn1cc2nc(SCC(=O)Nc3cccc(Cl)c3C)n(Cc3ccc(Cl)cc3)c(=O)c2n1,?,4%,-14%,-4%,.,?
Cc1nn(-c2ccccc2)c(OC(=O)C(C)(C)C)c1Sc1ccccc1,-22%,-14%,-16%,15%,.,-20%
c1ccc(NN=C(c2ccccc2)c2cccs2)cc1,-7%,-15%,-19%,.,-14,21µM*
COC(=O)[C@@]1(Cc2ccc(F)cc2)[C@H]2c3cc(C(=O)N(C)C)n(Cc4ccc(OC)c(OC)c4)c3C[C@H]2CN1C(=O)c1ccccc1,?,13%,3%,-3%,-2,?
O=C(Nc1ccc(-c2cccc(F)c2)cc1)C1CCCN(Cc2ccccn2)C1 (centres undefined),21µM*,?,6%,5%[56.1 µM],?,23µM*
CCN(CC)S(=O)(=O)c1cc(NC(=O)C(C)N2CCN(Cc3ccc4c(c3)OCO4)CC2)ccc1C (centres undefined),7.3µM*,?,-9%,7%,-8,5.2µM*
O=C(N(Cc1ccccc1)c1ccccn1)C12CC3CC(CC(C3)C1)C2,26µM*,20%,-22%,-5%,-24,16µM*
COc1ccc(OCCN2CCC(C(=O)NC(c3ccccc3)c3ccc4ccccc4n3)CC2)cc1 (centres undefined),?,?,6.3µM*,.,-80*,?
CCOC(=O)c1cc(-c2ccc(OC)c(S(=O)(=O)N3CCN(c4ccccc4)CC3)c2)on1,16µM*,-20%,0%,3%,.,21µM*
CC(C)n1c(=N)c(C(=O)NC2CCCCC2)cc2c(=O)n3ccccc3nc21,2%,-13%,7%,.,.,0%
Cc1cccc(NS(=O)(=O)c2ccc(C(=O)NCC(c3ccccc3)N(C)C)cc2)c1C (centres undefined),16µM*,0%,-18%,5%,-6,?
O=C(Cc1ccc(Br)cc1)OCC(=O)N1CCc2ccccc2C1,18%,-17%,3%,-3%,17,-10%
SMILES,TDP1 cell CPT,TGFb inhibitor,HepG2 viability,TDP1 inh,IL-1B inflam inh,DT40 TDP1 no CPT
COCc1c(C(=O)N2CCC(N(C)C)C2)cnn1-c1ncc2c(n1)-c1ccccc1CCC2 (centres undefined),5%[9.04 µM],.,.,.,.,-6%
CCOc1ccc(C=NNC(=O)c2cccc3ccccc23)cc1OCC,?,-3%,0%,.,7,18µM*
CN(C)c1ccc(CNC(=O)C2(C)Cc3c(-c4ccc(N(C)C)cc4)ccnc3O2)cc1 (centres undefined),?,-5%,-7%,.,-19,18µM*
Cc1cc(Cl)ccc1OCCCC(=O)Nc1cccnc1,15µM*,1%,-4%,2%,3,23µM*
N#Cc1cccc(NC(=O)CCNS(=O)(=O)c2ccc3c(c2)CCN3C(=O)C2CC2)c1,?,7%,-6%,7%,.,?
Cc1ccc2cc3c(N)c4c(C)ccc(C)c4nc3nc2c1,?,-6%,-5%,-5%,20,?
O=C(Nc1ccc(N=Nc2ccccc2)cc1)c1ccccc1Cl,?,-27%,-42%,6%,-67*,-28%
CC(=O)c1cccc(NC(=O)c2cc(C)nc3c2c(C)nn3-c2cccc(Cl)c2C)c1,?,-14%,0%,0%,.,18µM*
COc1ccc(OC2=NS(=O)(=O)c3ccccc32)cc1,.,.,.,3%,.,.
CCOC(=O)N1N=C(c2ccc(OC)cc2)CC1(O)C(F)(F)F (centres undefined),0%,-13%,-1%,1%,-12,-23%
CC(C)CN1CC2(CCN(C(=O)c3cccc(F)c3)CC2)C1,4%,.,.,.,.,1%
O=C(CSc1nc(C2CC2)nc2ccccc12)Nc1ccccc1,-6%,6%,-16%,5%,-61*,?
NCCC[C@@H](CC(=O)N[C@@H]1CCCC[C@H]1C(=O)N[C@H](CC(=O)N[C@@H](CCC(=O)O)CC(=O)O)Cc1ccccc1)NC(=O)C[C@H](CO)NC(=O)[C@@H]1CCCC[C@H]1N,.,.,.,-1%,.,.
